NPC1 prom act: activates the NPC1 promoter | Potency, µM (highest dose often 9.22 µM), for inactives: at the highest dose activation, hits mostly activators | 2.4% of 320,000 active | Huh7 NPC1 promoter luciferase reporter, 24 h; also: % of control where 0% means no effect; nearly all actives have a fitted effect of over 60% in size
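Luminescence read-out of NPC1 promoter-driven luciferase in stably transfected Huh7 cells; compounds delivered in DMSO and left 24 h at 37C, 5% CO2, qHTS titration format.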
FLuc modulator: inhibits or activates purified firefly luciferase, miR-21 counter-screen; P08659; purified FLuc, Km substrates, luminescence inhibition; Potency, µM (highest dose often 57.5 µM), inactives show top-dose activity change, negative = inhibition, most hits filed as inhibitors; 6.9% of 360,000 active;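 also: plate controls were vehicle for no effect and reference inhibitor for full effect; nearly all actives have a fitted effect of over 55% in size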
Target sequence (P08659 whole entry, looked up): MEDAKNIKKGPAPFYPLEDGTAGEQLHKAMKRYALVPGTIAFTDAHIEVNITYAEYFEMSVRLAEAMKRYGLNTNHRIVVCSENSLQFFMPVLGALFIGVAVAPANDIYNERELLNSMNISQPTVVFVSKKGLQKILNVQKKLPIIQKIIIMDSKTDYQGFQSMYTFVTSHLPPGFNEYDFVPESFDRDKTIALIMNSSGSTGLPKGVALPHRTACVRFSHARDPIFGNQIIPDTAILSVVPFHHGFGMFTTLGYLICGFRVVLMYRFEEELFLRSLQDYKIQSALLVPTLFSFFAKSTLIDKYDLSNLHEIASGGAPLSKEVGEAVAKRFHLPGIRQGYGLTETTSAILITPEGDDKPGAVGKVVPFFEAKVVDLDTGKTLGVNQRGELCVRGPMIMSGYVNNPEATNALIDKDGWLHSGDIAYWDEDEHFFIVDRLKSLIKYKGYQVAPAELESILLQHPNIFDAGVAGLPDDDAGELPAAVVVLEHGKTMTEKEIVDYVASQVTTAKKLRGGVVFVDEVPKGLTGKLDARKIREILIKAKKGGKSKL
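Biochemical qHTS of compounds, final roughly 60 µM downward over six points, against 10 nM purified firefly luciferase using Km concentrations of substrates (10 uM D-luciferin, 10 uM ATP) in Tris acetate pH 7.5 buffer; luminescence output.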
SMN2 splice enh: SMN2 splice variant enhancement. HEK293 SMN2-luciferase splicing reporter, luminescence, 30-36 h. Potency, µM (highest dose often 46.1 µM), for the others: at the top dose activity change, positive = activation, actives largely listed as activators. 2.8% of 210,000 active; also: % of control where 0% means no effect; nearly all actives have a fitted effect of over 55% in size
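HEK293 cells carry an SMN2 minigene-luciferase reporter in which exon 7 inclusion puts luciferase in frame. Cells were seeded at 2000 cells/well, attached for 10-12 hours, then exposed to compounds for 30-36 hours at 37C before ONE-Glo luminescence.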
ELG1 genotoxic: genotoxicity induction in ELG1-luciferase HEK293T cells. HEK293T ELG1-luciferase reporter, luminescence, 16 h. Potency, µM (titrated, usually from 46 µM), inactives show top-dose activity change, positive = activation, usual class: activators. 1.3% of 330,000 active. AID 504466; also: % of control where 0% means no effect; nearly all actives have a fitted effect of over 60% in size
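After overnight (16 hr) compound treatment at 37 °C, ELG1-luciferase HEK293T cells were lysed with ONE-Glo; luminescence quantified 30 min later at room temperature.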
ELG1 repair inh: inhibitors of ELG1-dependent DNA repair in HEK293T cells; HEK293T ELG1-luciferase reporter, luminescence, 16 h; DNA damage induced by 5-fluorouridine; Potency, µM (doses to about 46.1 µM), inactives show at the highest dose activity change, negative = inhibition, actives largely listed as inhibitors; 2.3% of 330,000 active; also: % is scaled to controls: 0 for no effect and ±100 for the full control effect; nearly all actives have a fitted effect of over 55% in size
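HEK293T cells expressing luciferase-tagged ELG1 (2,000/well) received 5-Fluorouridine plus compound or DMSO for 16 hr at 37 °C. Luciferase was read by ONE-Glo luminescence after 30 min at room temperature.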
Rab9 prom act: activators of Rab9 promoter | Huh7 Rab9 promoter-luciferase reporter, luminescence, 24 h | Potency, µM (series often up to 9.22 µM), for inactives: top-dose activation, negative = inhibition, actives largely listed as activators | 2.8% of 320,000 active; also: % of control where 0% means no effect; nearly all actives have a fitted effect of over 60% in size
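Quantitative HTS format; Huh7 Rab9-luciferase reporter cells (1500/well) receive compound 2 h post-plating, incubate 24 h at 37 °C, then get luciferase reagent for 10 min before luminescence reading.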
* hit, by the source's call; ? = inconclusive; . = no result given; [ ] = remark or other dose. Most compounds without a hit are left out; they make up all but 9.2% or so of the library. Calls follow the shape of the dose curve; as a rule, active = well fitted curve in the direction sought with a large enough effect; inconclusive = small, poorly fitted or top-dose-only effect, or another doubt; inactive = no such curve, though single readings can be large; an effect the other way counts as inactive or inconclusive. Potency is read from the fitted curve at half-maximal effect.

SMILES | NPC1 prom act | FLuc modulator | SMN2 splice enh | ELG1 genotoxic | ELG1 repair inh | Rab9 prom act
CCCCN(CC)C(=O)CSc1nc2n[nH]c(C)c2c(=N)n1-c1cccc(Cl)c1 | . | -5% | . | . | . | .
COCCNc1nnc(SCC(=O)Nc2cc(-c3ccccc3)nn2-c2ccccc2)s1 | -2% | ? | 23% | -4% | 21µM* | -1%
COc1ccc(/C=N/c2nc3ccccc3n2CCN2CCCCC2)cc1OC | -3% | -9% | 7% | 0% | 6% | -2%
COc1ccc(CNCCC(c2ccccc2)C2CCOC(C)(C)C2)cc1 (centres undefined) | -3% | 1% | -32% | -9% | -14% | 0%
Cc1ccc(OCC(=O)Nc2ccc(F)cc2)cc1C | -2% | 19µM* | 6% | ? | ? | -2%
COCC(C)N=C1NN=C(c2ccc(NC(C)=O)cc2)CS1 (centres undefined) | 26% | ? | ? | 14% | ? | ?
COc1ccc(NC(=O)c2ccccc2NC(=O)c2cccs2)cc1 | 16% | 15µM* | . | ? | ? | 22%
Cc1c(NC(=O)c2ccc(Br)o2)cccc1C(=O)O | ? | 21µM* | ? | ? | ? | 2.5µM*
Cc1cc(C(=O)COc2cccc3cccnc23)c(C)n1C | ? | 17µM* | ? | 1% | ? | 26%
CC1=C(C(=O)Nc2ccc(C)cc2C)C(c2cccs2)n2nc(SCc3ccc(Cl)cc3)nc2N1 (centres undefined) | . | 3% | -2% | . | . | .
O=C(O)c1cc(-c2ccco2)nc2ccc(Br)cc12 | 0% | 19µM* | 0% | -6% | ? | -5%
CCOC(=O)c1sc2nc(C)nc(NCc3ccc(Cl)cc3)c2c1C | -5% | 1% | . | -6% | 12µM* | -7%
COc1ccc(CNC(=O)Cc2c(C)c3cc4c(C)coc4cc3oc2=O)cc1OC | . | -6% | -10% | . | . | .
O=C(c1ccc2c(=O)n(C3CCCC3)c(=S)[nH]c2c1)N1CCCCCC1 | -29% | -11% | -4% | -10% | 1.8µM* | -38%
C[C@H]1CN([C@@H](C)CO)C(=O)c2cccc(NC(=O)Nc3ccc(C(F)(F)F)cc3)c2O[C@@H]1CN(C)C(=O)Nc1ccc(F)cc1 | . | . | . | -5% | ? | .
COc1ccc(N2CCN(C(=O)CCS(=O)(=O)c3ccc4c(c3)NC(=O)CO4)CC2)cc1 | -1% | 1% | . | -3% | 0% | 0%
N#Cc1c(-c2ccccc2Cl)noc1/C=C/Nc1ccc(C(=O)O)cc1 | 5% | 24µM* | . | 11% | 19% | 6%
COc1ccc(-n2c(SCC(=O)O)nc3sc4c(c3c2=O)CCCC4)cc1 | 1% | 0% | . | 0% | 10% | -2%
COc1cccc(Cn2c(CNC(=O)C(C)C)nc3cccnc32)c1 | . | 1% | . | . | . | .
O=C(/C=C/c1ccccc1O)c1ccc(Cl)cc1 | -1% | 3.4µM* | . | 10% | 13% | 25%
O=C(Nc1nc2ccccc2s1)c1ccc(Cl)s1 | 1µM* | 1.9µM* | 6.3µM* | 1.2µM* | ? | ?
COc1ccccc1NC(CC(=O)c1ccccc1)C(=O)OCC(=O)c1ccc(Br)cc1 (centres undefined) | 20% | 2.1µM* | 27% | 2.1µM* | ? | 11%
O=C(NC1(C(F)(F)F)NC(=O)N(CCc2ccccc2)C1=O)c1ccccc1F (centres undefined) | . | 2% | -10% | . | . | .
Cc1cc(C)nc(N2C(=O)CC(C(C)c3ccccc3)C2=O)n1 (centres undefined) | -1% | 3% | -2% | 0% | 7% | -2%
COc1cc(SC)ccc1C(=O)NNC(=O)c1cc(C)oc1C | 3.2µM* | 1.9µM* | . | ? | ? | 1.3µM*
SMILES | NPC1 prom act | FLuc modulator | SMN2 splice enh | ELG1 genotoxic | ELG1 repair inh | Rab9 prom act
CCn1c(=O)c(C(=O)CN2CCN(S(=O)(=O)c3cc(C)ccc3C)CC2)c(N)n(Cc2ccccc2)c1=O | -1% | 2% | -7% | -6% | 6.5µM* | -20%
Cc1onc(-c2ccccc2)c1C(=O)N/N=C/C(Br)=C/c1ccccc1 | 2% | -4% | -59% | ? | -23% | -4%
Cc1ccccc1C(=O)Nc1ccc2c(c1)CCCN2C(=O)c1cccs1 | 0% | -15% | . | -7% | ? | 21%
O=C(O)CCCC(=O)N1CCOCCOCCOCCOCC1 | -13% | -1% | . | -2% | -3% | -1%[1.84 µM]
CC(=O)c1ccc(NC(=O)CSc2ccc3nnc(CCNS(=O)(=O)c4ccc(C)cc4)n3n2)cc1 | . | 4% | . | . | . | .
N/C(=N\OC(=O)c1cccc(Cn2cc(C(F)(F)F)ccc2=O)c1)c1ccc(Cl)cc1 | 22% | 15µM* | . | -4% | -14% | 1%
CCn1nccc1C(=O)Nc1ccc(C(=O)OC(C)C)cc1 | ? | 19µM* | . | 15% | 18% | ?
CCOc1cc(/C=C2\CN(CC)C/C(=C\c3ccc(O)c(OCC)c3)C2=O)ccc1O | -29% | -13% | . | -12% | ? | -20%
CC(Oc1ccc(Cl)cc1Cl)c1nc(-c2ccc(NC(=O)c3ccncc3)cc2)no1 (centres undefined) | -29% | -4% | -71% | -3% | 18µM* | -22%
COc1cccc(-c2cc(C(=O)Nc3ccc([N+](=O)[O-])cn3)c3ccccc3n2)c1 | -4% | ? | -26% | -5% | 13µM* | -7%
CCN1CCN(Cc2ccccc2NC(=O)Nc2ccc(C)cc2)CC1 | ? | 24µM* | ? | 10µM* | ? | 4µM*
CCS(=O)(=O)N1CCc2cc(C(=O)Nc3ccc(C)c(Cl)c3)ccc21 | . | 5% | . | . | . | .
CCN=c1scc(C)n1/N=C/c1ccsc1 | 3.2µM* | 17µM* | ? | ? | ? | 3.2µM*
CCn1c(C)nc2cc(C(=O)N/N=C/c3ccc(OC)c(O)c3)ccc21 | 3% | ? | -17% | 3% | 3% | -3%
Cc1cc(C)nc(NC(=O)/C=C/c2ccc3c(c2)OCO3)c1 | 3.2µM* | 2.1µM* | . | ? | ? | 2.5µM*
CCOc1cc(-c2c(C#N)c(N)nc3c2CCc2ccccc2-3)ccc1O | -1% | -14% | 13µM* | 15% | -21% | -2%
Cc1ccc(C)c(NC(=O)CSc2cn(CC(=O)N3CCCCC3)c3ccccc23)c1 | . | -14% | . | . | . | .
CCn1cc2nc(SCC(=O)Nc3cc(OC)ccc3OC)n(Cc3ccc(Cl)cc3)c(=O)c2n1 | . | 5% | -12% | . | . | .
Cc1cc2ccccc2n1CCNC(=O)c1ccc(Br)cc1 | . | ? | -58% | . | . | .
CCNC(=S)N/N=C/c1sc(N2CCCCC2)nc1-c1cccs1 | 26% | 1.9µM* | . | ? | ? | ?
Cc1csc(NC(=O)CSc2nnc(-c3ccoc3C)o2)n1 | ? | -3% | 11µM* | 9% | ? | ?
N#C/C(=C\c1ccc(-c2ccc(C(=O)O)cc2)o1)C(=O)Nc1ccccc1C(=O)O | . | 13µM* | -5% | . | . | .
Clc1ccc(CNc2ccccn2)cc1 | 8% | ? | . | 11% | ? | 29%

Compound activity: PubChem, National Center for Advancing Translational Sciences (NCATS)
